Screening results from PubChem.
Hits are enriched below; roughly 6.9% of the tested compounds scored in any of these assays.
Vif-APOBEC3F blk – inhibitors of Vif-A3F interaction. HeLa A3F-eYFP + Vif (tagged APOBEC3F with the HIV-1 protein that degrades it), YFP fluorescence increase. Potency, µM (titrated, usually from 46.1 µM), for the others: at the highest dose activity, negative = active. 390,000 tested, 0.2% active; note: potency is the fitted concentration of half-maximal effect; % of control where 0% means no effect; nearly all actives have a fitted effect of over 65% in size
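HeLa cells stably expressing A3F-eYFP plus Vif, plated and incubated overnight at 37 deg C, then exposed to compounds overnight at 37 deg C. Blocked degradation read as raised yellow fluorescence (Ex 488/Em 500-530).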
IL1B secr inh – blocks inflammasome-driven IL-1 beta release. THP-1 LPS/ATP IL-1B secretion, AlphaLISA, 16 h; active compounds read low. 360,000 tested, 4.7% active. activity change, % at 57.5 µM; in the data active = activity change below about -50%; inconclusive = mostly about -30% to -49%; note: % is set by controls: 0 for no effect and ±100 for the full control effect
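THP-1 cells pretreated 1 hr with compounds (up to 57.5 uM final), then stimulated with LPS (250 ng/mL final) plus ATP (1.25 mM final); secreted IL-1B measured by AlphaLISA after 16 hr, decreased signal indicating inhibition.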
Vif-APOBEC3G blk – inhibitors of Vif-APOBEC3G interaction; HeLa A3G-eYFP + Vif (tagged APOBEC3G with the HIV-1 protein that degrades it), YFP fluorescence, overnight; Potency, µM (highest dose often 46.1 µM), for the others: at the top dose activity, negative = active, actives largely listed as inhibitors; 410,000 tested, 0.076% active; AID 602310; note: potency is the fitted concentration of half-maximal effect; % is set by controls: 0 for no effect and ±100 for the full control effect; nearly all actives have a fitted effect of over 60% in size
Target sequence (Q9HC16 whole entry, looked up): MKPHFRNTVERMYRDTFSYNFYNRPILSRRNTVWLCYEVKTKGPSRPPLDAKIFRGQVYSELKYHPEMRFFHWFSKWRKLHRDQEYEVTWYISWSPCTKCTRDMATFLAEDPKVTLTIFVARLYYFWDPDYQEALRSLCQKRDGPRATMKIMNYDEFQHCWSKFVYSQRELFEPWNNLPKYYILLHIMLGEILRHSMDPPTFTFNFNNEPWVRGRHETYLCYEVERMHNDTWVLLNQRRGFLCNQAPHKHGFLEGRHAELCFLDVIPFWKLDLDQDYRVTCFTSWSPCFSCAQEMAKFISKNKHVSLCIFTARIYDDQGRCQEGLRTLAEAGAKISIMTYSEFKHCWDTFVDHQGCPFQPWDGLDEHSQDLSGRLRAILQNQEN
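HeLa cells stably expressing Vif and C-terminally eYFP-tagged A3G, seeded overnight at 37 deg C, then exposed to compound by pintool overnight at 37 deg C. Rise in yellow fluorescence (Ex 488/Em 500-530, Acumen) marks blocked Vif-driven A3G degradation.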
Giardia kill – Giardia lamblia killing; Giardia lamblia trophozoite viability; activity change, % at 7.66 µM, hits read low; 340,000 tested, 0.15% active; AID 540267; in the data active = activity change below about -80%; inconclusive = between about -30% and that limit;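 note: parasites exposed to compound for two days anaerobically before the ATP read; % is set by controls: 0 for no effect and ±100 for the full control effect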
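Media and compound were dispensed first, then trophozoites at 100 cells/well; plates sat 48 hrs at 37 deg C without oxygen before ATP luminescence reagent was added and read after 15-30 min at room temperature.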
SW480 rerep – induces DNA re-replication in SW480 colon adenocarcinoma cells; SW480 DNA re-replication, Hoechst DNA content imaging, 48 h; 340,000 tested, 1.8% active; Potency, µM (series often up to 46.1 µM), for the others: at the highest dose re-replication activation, most hits filed as activators; note: potency is the fitted concentration of half-maximal effect; % of control where 0% means no effect; nearly all actives have a fitted effect of over 55% in size
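Image-based read-out: total Hoechst fluorescence of nuclei (405 nm excitation, 500-530 nm emission), with hits raising the fraction of high-intensity nuclei. SW480 colon cells incubated 48 hr with compounds at 37 C.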
MCF10A rereplic – inducers of DNA re-replication in MCF 10A breast cells; MCF 10A DNA re-replication, Hoechst nuclear intensity, 48 h; Potency, µM (titrated, usually from 46.1 µM), without a hit: at the highest dose activity, positive = re-replication, actives largely listed as activators; 350,000 tested, 2.9% active; AID 624296; note: potency is the fitted concentration of half-maximal effect; % of control where 0% means no effect; nearly all actives have a fitted effect of over 50% in size
* = called active by the depositor; ! = repeats disagree; [ ] = another dose, or the depositor's remark. Unless noted, calls come from the whole dose curve; as a rule, active = well fitted curve in the direction sought with a large enough effect; inconclusive = small, poorly fitted or top-dose-only effect, or another doubt; inactive = no such curve, though single readings can be large; an effect the other way counts as inactive or inconclusive.

Screening COC(=O)C1Cc2c([nH]c3ccccc23)C2(CCN(Cc3ccccc3)CC2)N1 (centres undefined) returned Vif-APOBEC3F blk 13.5%, IL1B secr inh -86.3*, Vif-APOBEC3G blk 4.8%, Giardia kill 18.9, SW480 rerep 20.0% and MCF10A rereplic 25.0%.
O=C(Nc1ccc(C(F)(F)F)cc1)N1CCN(c2ccnc3cc(Cl)ccc23)CC1 was read as Vif-APOBEC3F blk 13.2%, IL1B secr inh -65.4*, Vif-APOBEC3G blk -4.6%, Giardia kill 2.7, SW480 rerep inconclusive and MCF10A rereplic inconclusive.
Screening CCn1c(CNC(=O)c2ccc(Cl)cc2)nnc1SCC(=O)N1CCOCC1 returned Vif-APOBEC3F blk 1.7%, IL1B secr inh 0.0, Vif-APOBEC3G blk -13.2%, Giardia kill -23.1, SW480 rerep -4.2% and MCF10A rereplic -3.7%.
`Cc1nc([N+](=O)[O-])cn1CC(O)c1ccc2c(c1)OCCCO2` (centres undefined) gave Vif-APOBEC3G blk 4.4%.
`Cc1ccc(C(=O)CSc2nnc3ccc4ccccc4n23)cc1` gave Vif-APOBEC3F blk 4.3% and Vif-APOBEC3G blk -2.4%.
For CC1=CC2=NC(=O)/C(=C/c3cccn3Cc3ccccc3)C(=N)N2O1 the results were Vif-APOBEC3F blk 9.3%, IL1B secr inh 26.0, Vif-APOBEC3G blk -6.5%, Giardia kill -5.0, SW480 rerep -62.4% and MCF10A rereplic 0.2%.
For CC1(C)Cc2c(C#N)c(N3CCN(C(=O)c4ccccc4)CC3)nc(-c3ccco3)c2CS1 the results were IL1B secr inh -29.1, Vif-APOBEC3G blk 1.2%, Giardia kill 0.0, SW480 rerep 1.9% and MCF10A rereplic 13µM*.
For O=C(CN1CCCN(S(=O)(=O)c2ccc(Br)cc2)CC1)Nc1cccc(C(F)(F)F)c1 the results were Vif-APOBEC3F blk 0.6% and Vif-APOBEC3G blk 4.3%.
Screening Cc1ccc(S(=O)(=O)c2cn(C)c3cc(N4CCN(C)CC4)c(F)cc3c2=O)cc1 returned Vif-APOBEC3F blk 2.0%, IL1B secr inh -96.9*, Vif-APOBEC3G blk -5.8%, Giardia kill 7.3, SW480 rerep inconclusive and MCF10A rereplic inconclusive.
COCC(C)Nc1ncnc2c1cnn2-c1ccc(C)c(C)c1 (centres undefined) was read as Vif-APOBEC3F blk 1.2% and Vif-APOBEC3G blk -2.4%.
`O=C(/C=C/c1ccc(Cl)c([N+](=O)[O-])c1)Nc1cccc(NC(=O)c2ccco2)c1` gave Vif-APOBEC3F blk -10.6%, IL1B secr inh -99.5*, Vif-APOBEC3G blk -21.8%, Giardia kill -5.7, SW480 rerep inconclusive and MCF10A rereplic inconclusive.
O=C(CCl)N(c1ccccc1)C1CCS(=O)(=O)C1 (centres undefined) was read as Vif-APOBEC3F blk -5.1%, IL1B secr inh -88.8*, Vif-APOBEC3G blk -9.6%, Giardia kill 5.2, SW480 rerep 16.4µM* and MCF10A rereplic inconclusive.
Screening Nc1nc(SCC(=O)Nc2ccccc2)nc2nc3c(cc12)CCCC3 returned Vif-APOBEC3F blk 11.9%, IL1B secr inh -51.9*, Vif-APOBEC3G blk -15.2%, Giardia kill 4.3, SW480 rerep 10.5% and MCF10A rereplic inconclusive.
`c1ccc(-c2ccc3c(c2)NCCN3)cc1` gave Vif-APOBEC3F blk -2.6%, IL1B secr inh -75.1*, Vif-APOBEC3G blk -7.5%, Giardia kill -16.4, SW480 rerep inconclusive and MCF10A rereplic 8.7%.
Screening CC(C)(C)c1ccc(-c2nc(C#N)c(N3CCC(C(N)=O)CC3)o2)cc1 returned Vif-APOBEC3F blk 14.0%, IL1B secr inh -94.2*, Vif-APOBEC3G blk -0.3%, Giardia kill -10.4, SW480 rerep -0.3% and MCF10A rereplic 8.0%.
For Cc1cc(Cl)c(C(=O)Nc2cccc(C(F)(F)F)c2)c(C)n1 the results were Vif-APOBEC3F blk 2.1%, IL1B secr inh -53.7*, Vif-APOBEC3G blk -0.9%, Giardia kill 13.0, SW480 rerep -14.6% and MCF10A rereplic inconclusive.
`Cc1cccc(C2c3[nH]c4ccccc4c3CCN2Cc2cccn2-c2ncccn2)c1` (centres undefined) gave Vif-APOBEC3F blk -0.9%, IL1B secr inh -87.2*, Vif-APOBEC3G blk -5.7%, Giardia kill 2.2, SW480 rerep 22.4% and MCF10A rereplic inconclusive.
`OCCCNc1ccccc1` gave SW480 rerep -3.0% and MCF10A rereplic -0.3%.
Screening O=C(NCC(c1ccco1)N1CCc2ccccc21)C(=O)Nc1ccccc1F (centres undefined) returned Vif-APOBEC3F blk -15.1%, IL1B secr inh -6.6, Vif-APOBEC3G blk -25.7%, Giardia kill 36.8, SW480 rerep inconclusive and MCF10A rereplic inconclusive.
`COc1ccc(-c2cn3nc(N4CCCC(C(=O)Nc5cc(C)ccc5C)C4)sc3n2)cc1` (centres undefined) gave Vif-APOBEC3F blk 9.2% and Vif-APOBEC3G blk 3.3%.
CC(C)Oc1ccc(/C=C/C(=O)NCC2COc3ccccc3O2)cc1 (centres undefined) was read as Vif-APOBEC3F blk -29.9%, IL1B secr inh -72.4*, Vif-APOBEC3G blk 4.3%, Giardia kill 3.1, SW480 rerep -5.6% and MCF10A rereplic 9.4%.
Screening COc1ccc(OC)c(CCNC(=O)c2cc3cccc4c3n2CC(C)S4)c1 (centres undefined) returned Vif-APOBEC3F blk -2.8% and Vif-APOBEC3G blk 6.3%.
CCN(CC)CC(O)CN1c2ccccc2Sc2ccccc21 (centres undefined) was read as Vif-APOBEC3F blk 0.0%, IL1B secr inh -68.4*, Vif-APOBEC3G blk -1.5%, Giardia kill -10.4, SW480 rerep inconclusive and MCF10A rereplic 3.8%.
For CCOC(=O)c1ccc(NC(=O)CSc2nc(-c3ccc(OC)cc3)cc(C(F)(F)F)c2C#N)cc1 the results were Vif-APOBEC3F blk 25.1µM* and Vif-APOBEC3G blk inconclusive.
`O=C(c1ccc(F)cc1)C(CN1CCOCC1)c1ccccc1` (centres undefined) gave Vif-APOBEC3F blk 8.1%, IL1B secr inh -64.1*, Vif-APOBEC3G blk -27.7%, Giardia kill 9.8, SW480 rerep inconclusive and MCF10A rereplic 5.17µM*.
`O=C([C@@H]1CC=C[C@@H]2CCN(C3CC3)C(=O)[C@@H]21)N1CCOCC1` gave Vif-APOBEC3G blk 0.7%.
O=C(c1ccc(COc2ccc(Cl)cc2)cc1)N1CCCCC1 was read as Vif-APOBEC3F blk 0.9%, IL1B secr inh -62.9*, Vif-APOBEC3G blk -4.3%, Giardia kill 2.5, SW480 rerep inconclusive and MCF10A rereplic 22.5%.
